Assay outcomes deposited in PubChem by National Center for Advancing Translational Sciences (NCATS).
HT1080 IDH1KD tx = kills HT-1080 cells with IDH1 knockdown. HT-1080 IDH1 knockdown viability, ATP luminescence, 48 h. Potency, µM (highest dose often 46.1 µM), inactives show top-dose activity, negative = toxicity, usual class: cytotoxic. hit rate 2% among 360,000. AID 686971;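 also: potency is read from the fitted curve at half-maximal effect; 0% = DMSO wells and -100% = cell-free medium wells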
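After a 2 h attachment period, IDH1KD HT-1080 cells took pin-transferred compound for 48 h at 37 °C; ATP-based luminescence after 10 min room-temperature reagent incubation reported viability.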
12-LOX inh = ALOX12 (human) lipoxygenase inhibition; P18054; purified 12hLO, xylenol orange hydroperoxide absorbance; Potency, µM (top dose mostly 108 µM), for inactives: at the highest dose activity change, negative = inhibition, hits mostly inhibitors; hit rate 1.1% among 580,000; AID 1671190; also: potency is read from the fitted curve at half-maximal effect
Target sequence (P18054 whole entry, looked up): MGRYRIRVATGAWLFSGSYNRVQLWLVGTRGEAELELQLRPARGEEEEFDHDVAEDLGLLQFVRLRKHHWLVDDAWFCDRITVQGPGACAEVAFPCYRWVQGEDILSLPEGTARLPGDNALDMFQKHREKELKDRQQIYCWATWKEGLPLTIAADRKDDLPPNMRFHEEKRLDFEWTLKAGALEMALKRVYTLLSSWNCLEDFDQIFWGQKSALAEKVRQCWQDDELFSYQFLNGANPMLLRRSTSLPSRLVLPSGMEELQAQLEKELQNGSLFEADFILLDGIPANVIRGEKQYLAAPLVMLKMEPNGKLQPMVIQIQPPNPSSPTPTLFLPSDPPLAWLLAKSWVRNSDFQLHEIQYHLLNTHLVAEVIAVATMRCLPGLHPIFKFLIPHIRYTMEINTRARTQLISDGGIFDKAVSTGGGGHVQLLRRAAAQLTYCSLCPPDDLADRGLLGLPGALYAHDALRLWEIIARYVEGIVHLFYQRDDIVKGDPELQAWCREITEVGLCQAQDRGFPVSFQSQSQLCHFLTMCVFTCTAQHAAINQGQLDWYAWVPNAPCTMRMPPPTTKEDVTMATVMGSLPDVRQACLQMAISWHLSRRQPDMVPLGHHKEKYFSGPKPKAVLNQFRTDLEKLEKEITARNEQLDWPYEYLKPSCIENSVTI
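Purified human 12hLO (150 nM final) in 25 mM Hepes, 0.01% Triton X-100, pH 7.0 was preincubated 15 min at room temperature with compound. Then 40 uM arachidonic acid was added, 30 min. Hydroperoxide was read by Fe-XO absorbance ratio 573/405 nm.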
IL1B secr inh = inflammasome signaling inhibition, IL-1 beta readout; THP-1 LPS/ATP IL-1B secretion, AlphaLISA, 16 h; stronger effect = lower value; activity change, % at 57.5 µM; hit rate 4.7% among 360,000; AID 743279; in the data active = activity change below about -50%; inconclusive = mostly about -30% to -49%
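THP-1 cells pretreated 1 hr with compounds (up to 57.5 uM final), then stimulated with LPS (250 ng/mL final) plus ATP (1.25 mM final); secreted IL-1B measured by AlphaLISA after 16 hr, decreased signal indicating inhibition.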
HT1080-NT tox = kills 2HG-producing HT-1080-NT fibrosarcoma cells | HT-1080-NT fibrosarcoma viability, CellTiter-Glo ATP luminescence, 48 h | Potency, µM (titrated, usually from 46.1 µM), inactives show at the top dose activity, negative = less viability, most hits filed as cytotoxic | hit rate 1.6% among 360,000 | AID 686970;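 also: NT is the 2HG producing partner of a matched IDH1 knockdown line; potency is read from the fitted curve at half-maximal effect; 0% = DMSO-treated cells and -100% = media-only wells without cells; nearly all actives have a fitted effect of over 55% in size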
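HT-1080-NT; 750 cells/well; 5% FBS RPMI; 48 h compound, 37 degrees C; CellTiter-Glo luminescence; curve fitting and curve-class assignment.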
TDP1 cell noCPT = qHTS for Inhibitors of human tyrosyl-DNA phosphodiesterase 1 (TDP1): qHTS in cells in absence of CPT; DT40 Tdp1-/- hTDP1 cells, no CPT, ATP luminescence, 48 h; Potency, µM (titrated, usually from 46.2 µM), for the others: top-dose activity change, negative = growth inhibition, usual class: inhibitors; hit rate 15% among 420,000; AID 686978, 2013; also: potency is read from the fitted curve at half-maximal effect; nearly all actives have a fitted effect of over 55% in size
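Growth kinetics read by CellTiter-Glo luminescence after ≥48 hr at 37 °C. Cells: DT40 Tdp1-/- stably carrying human TDP1, 400 per well, compound exposure in the absence of CPT (DMSO vehicle).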
TDP1 cell CPT = DT40-hTDP1 cell growth loss with CPT. chicken DT40 Tdp1-/-;hTDP1 cells + 20 nM CPT, ATP luminescence, 48 h. Potency, µM (series often up to 46.2 µM), without a hit: at the highest dose activity change, negative = growth inhibition, hits mostly inhibitors. hit rate 12% among 420,000; also: potency is read from the fitted curve at half-maximal effect; nearly all actives have a fitted effect of over 55% in size
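Cell growth measured by CellTiter-Glo luminescence after a minimum 48 h, 37 C compound exposure with 20 nM CPT in Tdp1-knockout DT40 cells stably expressing hTDP1, seeded 400/well; qHTS titration format.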
* hit, by the source's call; ? = inconclusive; / = no result shown; [ ] = another dose, or the depositor's remark. Many of the other results were omitted from the sample, so hits are more common in it than they were. Unless noted, calls follow the shape of the dose curve; as a rule, active = well fitted curve in the direction sought with a large enough effect; inconclusive = small, poorly fitted or top-dose-only effect, or another doubt; inactive = no such curve, though single readings can be large; an effect the other way counts as inactive or inconclusive. Unless noted, % is scaled to controls: 0 for no effect and ±100 for the full control effect.

SMILES	HT1080 IDH1KD tx	12-LOX inh	IL1B secr inh	HT1080-NT tox	TDP1 cell noCPT	TDP1 cell CPT
CCOc1ccc(C(=O)NCC(=O)Nc2ccc3c(c2)OCO3)cc1OCC	-7%	-21%	-12	-12%	5%	-1%
COc1ccccc1-c1nc(C#N)c(NCCN(C)C)o1	/	13%	/	/	/	/
Nc1[nH]c(C(=O)c2ccccc2)c(-c2ccc(Br)cc2)c1C(=O)c1cccs1	8%	40µM*	25	12%	?	-24%
Cc1ccc(-c2nnc(CCC(=O)N(C)Cc3nccs3)o2)s1	0%	?	-8	11%	21µM*	4%
CCN1CCc2c(C#N)c(N3CCOCC3)nc(NCc3ccccc3)c2C1	-1%	?	44	7%	?	?
CCCCOC(=O)NC1CCc2cc(OC)c(OC)c(OC)c2-c2ccc(SC)c(=O)cc21 (centres undefined)	0.0092µM*	-18%	31	0.0082µM*	0.015µM*	0.016µM*
CC(=O)OC1CC2C(C)(C)C(O)CC[C@@]2(C)C2CC[C@@]3(C)C(c4ccoc4)OC(=O)C4O[C@@]43[C@]12C (some centres undefined)	/	/	/	/	18µM*	?
COc1ccc(C2=NOC(C(=O)Nc3ccc(OC(F)(F)F)cc3)C2)cc1 (centres undefined)	/	8%	/	/	/	/
C=C(C)[C@@H]1C2=CC(C(=O)OC)=C(C[C@@H](C(=C)C)[C@H]3O[C@H]3C3=C[C@H]1OC3=O)O2	3.5µM*	-4%	/	4µM*	1.1µM*	1.1µM*
O=C(/C=C/c1ccco1)NC(=S)Nc1ccccc1N1CCOCC1	4%	?	5	4%	?	-24%
Cc1cccc(C)c1NC(=O)Cn1cccc1-c1nc(-c2ccc(F)cc2)no1	/	33%	/	/	/	/
COc1ccc(OCc2cc(C(=O)N3CCCC(CO)C3)no2)c2ccccc12 (centres undefined)	0%	?	-12	-12%	15µM*	?
COc1ccc(CCNc2ncnc3nc[nH]c23)cc1	/	/	/	/	6.3µM*	2.8µM*
COCC1CN(C(=O)c2cc(Cl)ccc2OC)CC12CCNCC2 (centres undefined)	/	56%	/	/	/	/
CCOC(=O)C1=CCN(S(=O)(=O)c2ccccc2Cl)C1c1cccc(C)c1 (centres undefined)	-1%	2%	35	2%	?	?
O=C(Nc1ccc(F)cc1)N1CCN(CCc2ccccc2)CC1	3%	-3%	-13	6%	-6%	-4%
CCc1noc2nc(C)nc(N3CCCC(C(=O)NCc4ccccc4F)C3)c12 (centres undefined)	/	4%	/	/	/	/
O=C(CCC[C@@H]1[C@H]2CCCN3CCC[C@@H](CN1C(=O)Nc1ccccc1)[C@@H]23)Nc1ccccc1	/	-5%	/	/	/	/
Cc1ccc2c(C)c(CCC(=O)Nc3cccc(Cl)c3)c(=O)oc2c1	/	-28%	/	/	/	/
O=C(Cn1cnc2c(nnn2Cc2ccc(F)cc2)c1=O)NCc1ccc(F)cc1	18µM*	-4%	22	?	?	?
CC(C)(C)c1ccc(C(=O)O/N=C(\N)c2ccccc2)cc1	2%	1%	7	1%	13µM*	?
Cc1cc(SCC(=O)NC(=O)NC(C)C)nc2ccccc12	/	-4%	/	/	/	/
Cc1cccc(C)c1OCc1nc2c3cnn(-c4cccc(F)c4)c3ncn2n1	/	-1%	/	/	16µM*	18µM*
Cc1cnc(C(=O)NC2C[C@H]3CC[C@@H](C2)N3C(=O)CC(C)C)cn1 (some centres undefined)	/	40%	/	/	/	/
COc1ccccc1NC(=S)NCc1ccc(Cl)cc1	2%	11µM*	-6	4%	?	0%
SMILES	HT1080 IDH1KD tx	12-LOX inh	IL1B secr inh	HT1080-NT tox	TDP1 cell noCPT	TDP1 cell CPT
CC(=O)Nc1cc(-c2ccc(C(=O)NC3CC3)cc2)cn2c(-c3cccc(C(C)=O)c3)cnc12	?	?	-19	15µM*	23µM*	?
Cc1cccc(N(CC(=O)N/N=C/c2cc([N+](=O)[O-])ccc2Cl)S(C)(=O)=O)c1C	5%	/	-13	2%	21µM*	?
Cc1cc(C(=O)CCC(=O)NC2CCCCC2)c(C)s1	/	52%	/	/	/	/
O=C(N/N=C\c1ccc(CN(Cc2ccc(Cl)cc2)S(=O)(=O)c2ccccc2)o1)C(=O)Nc1ccc(F)cc1	3%	1%	?	0%	15µM*	?
COc1ccc(NC(=O)C(C2CC2)n2c(=O)c(-c3ccco3)nc3ccccc32)cc1 (centres undefined)	-1%	?	-21	-8%	?	?
Cc1ccc(C)c(N(C)C(=O)C2CCN(c3ncnc4c3nc3n4CCCCC3)CC2)c1	/	3%	/	/	?	?
Cc1ccc(C(=O)NC(=S)NCc2ccccc2)cc1	0%	10µM*	-6	0%	-4%	-28%
Cc1sc(NC(=O)CN(CCc2ccccc2)C(=O)C2CC2)c(C(N)=O)c1C	10%	2%	8	5%	?	?
CC1(C)CCCC2(C)C1CCC1(C)OC(=O)CC12 (centres undefined)	/	-27%	/	/	/	/
COc1cc(C(=O)NCCCN2CCCC2=O)ccc1OCc1ccc(Cl)cc1Cl	6%	?	-52*	11%	18µM*	13µM*
Cc1cc2ncc(C(=O)NCCc3ccccc3)cn2n1	/	-1%[176 µM]	/	/	/	/
CC(NCCc1ccccc1)C(C)C(c1ccccc1)c1ccccc1 (centres undefined)	/	-3%	/	/	/	/
O=c1c(-c2ccc([N+](=O)[O-])cc2)coc2c(O)c(O)ccc12	?	6.3µM*	180	-37%	?	?
Cc1ccccc1-c1cc(C(=O)n2cccn2)c2cc(Cl)ccc2n1	10µM*	-3%	50	?	-13%	?
Cc1ccnc(SC(C(=O)c2ccccc2)c2ccccc2)n1 (centres undefined)	/	4%	/	/	/	/
Cc1ccc2nc(C(C)(C)C)c(Cc3cccc(Cl)c3)n2c1	?	?	11	16µM*	18µM*	16µM*
COC(=O)c1ccc(CNC(=O)c2cc(OC)cc(OC)c2)cc1	/	26%	/	/	/	/
COc1ccc(NC(=O)CN2CCN(Cc3ccc(F)cc3)S2(=O)=O)cc1Cl	/	-1%	/	/	21µM*	?
Cc1cccc(-c2nc3ccccc3c(=O)n2NC(=S)N(C)C)c1	0%	?	-2	0%	8.2µM*	9.2µM*
